Assay outcomes deposited in PubChem by National Center for Advancing Translational Sciences (NCATS).
ALOX12 inh – ALOX12 (human) lipoxygenase inhibition | P18054 | AID 1671190 | Potency, µM (highest dose often 108 µM), inactives show top-dose activity change, negative = inhibition, usual class: inhibitors | hit rate 1.1% among 580,000 | purified 12hLO, xylenol orange hydroperoxide absorbance; further: on the % scale 0 is the no-effect control and ±100 the full control effect
Target sequence (P18054 whole entry, looked up): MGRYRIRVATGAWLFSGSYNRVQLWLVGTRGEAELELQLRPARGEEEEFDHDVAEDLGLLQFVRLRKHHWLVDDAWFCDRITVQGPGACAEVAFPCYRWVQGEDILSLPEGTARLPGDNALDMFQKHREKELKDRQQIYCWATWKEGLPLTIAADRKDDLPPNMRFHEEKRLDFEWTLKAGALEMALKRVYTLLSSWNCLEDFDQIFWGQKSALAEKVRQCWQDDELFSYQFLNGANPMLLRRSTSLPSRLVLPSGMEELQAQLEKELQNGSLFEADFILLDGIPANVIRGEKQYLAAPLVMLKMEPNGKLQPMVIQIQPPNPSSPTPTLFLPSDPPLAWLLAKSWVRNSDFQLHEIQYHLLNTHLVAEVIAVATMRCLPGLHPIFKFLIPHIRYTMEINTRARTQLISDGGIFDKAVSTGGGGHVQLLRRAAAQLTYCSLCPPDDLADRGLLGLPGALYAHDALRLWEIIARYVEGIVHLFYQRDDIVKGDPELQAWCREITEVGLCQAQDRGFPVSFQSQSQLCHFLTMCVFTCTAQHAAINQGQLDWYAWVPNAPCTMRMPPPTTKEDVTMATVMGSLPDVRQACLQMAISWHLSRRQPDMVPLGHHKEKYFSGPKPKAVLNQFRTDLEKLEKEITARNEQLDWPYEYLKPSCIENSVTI
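Purified human 12hLO at 150 nM in 25 mM Hepes, 0.01% Triton X-100, pH 7.0, preincubated 15 min at room temperature with compound. Reaction started with 40 uM arachidonic acid, 30 min at room temperature. Hydroperoxide measured by Fe-xylenol orange, 573/405 nm absorbance ratio.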
ATXN viability – viability counter-screen for ATXN expression inhibitors. AID 651635. S2 cells (HEK-293 line with an ATXN2-luciferase reporter) viability, CellTiter-Fluor protease fluorescence, 24 h. Potency, µM (doses to about 56.7 µM), hits mostly cytotoxic. hit rate 0.49% among 400,000; further: nearly all actives have a fitted effect of over 40% in size
TGFb SMAD3 inh – blocks TGF-b signaling; HepG2 CAGA-GFP TGF-b/SMAD3 reporter, GFP fluorescence, 18 h; TGF-beta stimulated, 500 pg/mL final; Potency, µM (top dose mostly 46.1 µM), without a hit: top-dose activity, negative = inhibition, most hits filed as inhibitors; hit rate 1.2% among 410,000; further: on the % scale 0 is the no-effect control and ±100 the full control effect; nearly all actives have a fitted effect of over 65% in size
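Inhibition of TGF-beta-driven CAGA-GFP reporter expression in HEPG2 cells is measured by cellular GFP fluorescence after 18 h stimulation with 500 pg/mL recombinant TGF-beta in 1% FBS medium at 37 degrees C.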
ATXN2 expr inh – ATXN2 expression inhibition. HEK-293 ATXN2-luciferase reporter, luminescence, 24 h. Potency, µM (titrated, usually from 57 µM), without a hit: at the top dose activity change, negative = inhibition, hits mostly inhibitors. hit rate 0.72% among 360,000. AID 1745845; further: on the % scale 0 is the no-effect control and ±100 the full control effect; nearly all actives have a fitted effect of over 55% in size
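ATXN2-luciferase reporter cells (luciferase flanked by upstream and downstream ATXN2 gene portions) were treated 24 h at 37 °C with compounds at up to 57 uM. SteadyGlo luminescence gave expression; GF-AFC fluorescence gave viability.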
HepG2 viability – kills HepG2 cells in TGF-b inhibitor counter-screen. HepG2 CAGA-GFP viability, ATP luminescence, 18 h. Potency, µM (titrated, usually from 46.1 µM), without a hit: at the highest dose activity change, negative = cytotoxicity, most hits filed as cytotoxic. hit rate 0.76% among 410,000. AID 588856
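CellTiter-Glo luminescence gave cytotoxicity after 18 hours at 37 degrees C. The cells were HepG2 CAGA-GFP in 1% FBS DMEM, stimulated with 500 pg/mL TGF-beta after compound addition. %Activity was normalised to no-cell wells (complete cell-killing) and DMSO (no toxicity), and curves were fitted and classified.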
Starred values were filed as active, the others as inactive; i = inactive; ? = inconclusive; / = no result given; ! = not active in a repeat; [ ] = another dose, or the depositor's remark. Only some compounds are listed: those with a hit (about 2.7% of all), similar ones and a draw of the others. The call rests on the fitted dose curve; in most records, active means well fitted curve in the direction sought with a large enough effect; inconclusive means small, poorly fitted or top-dose-only effect, or another doubt; inactive means no such curve, though single readings can be large; an effect the other way counts as inactive or inconclusive. Potency means the concentration at half of the fitted maximal effect.

SMILES	ALOX12 inh	ATXN viability	TGFb SMAD3 inh	ATXN2 expr inh	HepG2 viability
O=C(COC(=O)c1cccc(NC(=O)c2cccs2)c1)c1ccccc1	-5.8%	/	/	/	/
Cc1ccc(S(=O)(=O)c2nc(-c3ccco3)oc2SC(C)C)cc1	31.6µM*!	i	?	-8.8%	-0.1%
O=C(c1n[nH]c(=O)c2ccccc12)N1CCCC1c1ccc2c(c1)OCCCO2 (stereo not given)	-1.8%	/	/	/	/
CC(=O)Nc1ccccc1C	3.4%	i	-2.7%	5.3%	-4.0%
COc1ccc(C2=NNC(=O)C2(C)Br)cc1 (stereo not given)	44.7µM*	i	2.6%	-18.7%	0.1%
CCNc1ccc(Br)cc(C(=O)/C=C/c2ccc(Cl)cc2Cl)c1=O	7.08µM*	?	-3.1%	31.6µM*	-68.5%
Cc1cccc(NC(=S)Nc2ccccn2)c1	28.2µM*	i	?	13.7%	-6.9%
O=C1c2ccccc2-[n+]2ccc3c([nH]c4ccccc43)c21	?	/	/	2.73µM*	/
Cc1ccc(C(=O)N/N=C/c2cn(Cc3ccccc3)c3ccccc23)cn1	75.0%	i	1.58µM*	/	0.562µM*
CCOc1ccc2c(c1)cc(C(=O)NCc1ccco1)n2C	17.8µM*	/	/	/	/
O=C(c1cc(-c2ccncc2)nc2ccc(Br)cc12)N1CCN(c2ccccn2)CC1	0.0%	?	-1.4%	-5.4%	-32.6%
CCOC(=O)c1ccc2ncc(-c3ccccc3)nc2c1	-11.3%	i	2.0%	66.6%	2.51µM*
Cc1cc(Cl)ccc1NC(=S)Nc1ccccn1	?	i	?	10.1%	-33.4%
Cc1ccccc1N/N=C1\CCCNC1=O	4.47µM*	i	18.8%	24.0%	-5.0%
COC1=C(Br)C(=O)c2ncccc2C1=O	25.1µM*	23.8µM*	?	15µM*	-51.9%
CCOc1cc(/C=N/Nc2nnc(C)n2N)ccc1O	?	i	11.2µM*	-33.0%	11.2µM*
O=C(Nc1ccncc1)C12CC3CC(CC(Br)(C3)C1)C2	-2.7%	/	/	/	/
Cn1nc(C(=O)N2CCC(C(=O)Nc3ccc4c(c3)OCO4)CC2)c2ccccc2c1=O	18.3%	/	/	/	/
Cc1ccccc1Nc1nc(N)c2ccccc2n1	-1.9%	i	-8.6%	-2.1%	11.2µM*
Cc1ccccc1-n1c(=O)/c(=C\c2ccco2)s/c1=C(/C#N)C(=O)Nc1ccccc1	35.5µM*	i	2.3%	-17.8%	-10.6%
O=S(=O)(Nc1nc2ccccc2nc1NCCc1ccccc1)c1ccc(F)cc1	14.4%	/	/	/	/
FC(F)(F)c1cccc(CSc2nnc(-c3ccncc3)n2-c2ccc(Br)cc2)c1	18.3%	/	/	/	/
C=CCSC1=N/C(=C\C=C\c2ccccc2)C(=O)S1	14.1µM*	/	/	/	/
O=C1c2[nH]nc(-c3ccccc3O)c2C(c2cccc(OCc3ccccc3)c2)N1CCO (stereo not given)	-0.7%	/	-5.8%	/	-4.5%
CCc1ccc(CNC(=O)C2CCCN(c3nnc(C)c4c(C)n(-c5ccccc5)nc34)C2)cc1 (stereo not given)	35.7%	20µM*	?	?	-51.4%
SMILES	ALOX12 inh	ATXN viability	TGFb SMAD3 inh	ATXN2 expr inh	HepG2 viability
COc1ccc(OC)c(-c2cc3ccc(OC)cc3oc2=O)c1	54.9%	/	/	/	/
CCc1cc(-c2[nH]ncc2-c2ccc([N+](=O)[O-])cc2)c(O)cc1OC	/	i	12.6µM*	-5.2%	-62.6%
COc1ccc(CN(C)C[C@@H]2OCCCC[C@H](C)Oc3ccc(NC(=O)Nc4ccc(F)cc4)cc3C(=O)N([C@H](C)CO)C[C@H]2C)cc1	?	17.8µM*	?	?	25.1µM*
S=C(NCc1ccccc1)NC1CCSc2ccccc21 (stereo not given)	?	i	12.6µM*	-15.7%	-28.4%
CCN1CCN(c2ccc(NC(=O)c3cc(S(=O)(=O)N4CCCC4)ccc3Cl)cc2)CC1	-20.3%	i	-10.8%	/	-30.2%
COc1ccccc1CNC(=O)C1Cn2cccc2C(=O)N1Cc1cccnc1 (stereo not given)	40.4%	/	/	/	/
COc1ccc(-c2nc3c(C)cc(Br)cn3c2CC2CCCCC2)cc1OC	7.08µM*	?	?	3.1%	-51.3%
N#Cc1c(N)nc2c(c1-c1cccc(O)c1)CCCCCC2	-3.9%	?	?	?	-30.1%
Cc1nnc(N2CCCC(C(=O)NCc3ccccc3F)C2)c2nn(-c3ccccc3)c(C)c12 (stereo not given)	0.0%	i	14.3%	-21.0%	0.2%
COCCNC(=O)COC(=O)c1cc(-c2ccc(F)cc2)nc2ccccc12	16.5%	/	/	/	/
COc1c(Cl)cc(Cl)cc1/C=C/C(=O)c1ccc(NC(=O)c2cccs2)cc1	-3.6%	15.8µM*	?	12.6µM*	-98.5%
COC(=O)[C@@]12CCCN1[C@H](c1ccc(-c3ccccc3)c(OC)c1)[C@H]1C(=O)N(C)C(=O)[C@H]12	12.6µM*	i	-27.1%	-3.2%	-3.3%
Cc1nn(CCc2n[nH]c(=S)n2C)c(C)c1Br	?	i	11.8%	-1.9%	-63.4%
Cc1ccc(Nc2cc(C)nc3nc(C)nn23)cc1	168.0%	i	-9.4%	-5.0%	-11.6%
S=c1[nH]nc(COc2ccccc2)n1/N=C/c1cccc(Br)c1	31.6µM*	i	-17.8%	-7.8%	-25.5%
COc1ccc(C(CNC(=O)c2ccc(Cl)s2)N(C)C)cc1 (stereo not given)	-77.0%	/	/	/	/
O=C(CSc1nnc(-c2ccncc2)n1-c1ccc(Br)cc1)Nc1ccc(F)cc1	17.4%	/	/	/	/
S=c1[nH]nc(-c2ccc(Br)o2)n1Cc1ccccc1	1.58µM*	i	8.4%	10.8%	-18.8%
O=S(=O)(Cc1cc(Cl)nc(-c2ccncc2)n1)c1ccccc1	-9.2%	i	8.8%	-23.9%	15.3%
CN(Cc1ccc2c(c1)OCO2)Cc1nc(N)nc(Nc2ccc(Cl)cc2)n1	-0.2%	/	/	/	/
Cc1ccc(C(=O)N2CCN(c3ccc(NC(=S)NC(=O)c4cccs4)cc3)CC2)cc1	11.2µM*	i	-20.5%	?	-23.7%
N#Cc1ccc(CCC(=O)NCCc2ccccn2)cc1	-24.3%	/	/	/	/
COC(=O)c1cc(NC(=O)CCC2CCCCC2)cc(C(=O)OC)c1	-19.7%	/	/	/	/
O=C(CN1CCN(c2ccc(O)cc2)CC1)NC(c1ccccc1)c1ccccc1	22.4µM*	i	-10.1%	-16.6%	-7.9%
Oc1ccccc1C=NNC(=S)NC1CC2C=CC1C2 (stereo not given)	44.7µM*	?	?	/	-43.1%
O=C1C(Cl)=C(NCCCN2CCOCC2)C(=O)c2ccccc21	?	?	?	?	-41.5%
Cc1c(C)n(Cc2ccccc2)c2ccc(C(=O)OCCCN(C)C)cc12	-23.6%	?	?	-31.3%	17.8µM*
Cc1ccc(Nc2c3c(nc4ccccc24)CCC3)cc1F	?	28.2µM*	?	0.0%	-56.4%
